Among all 5,500 compounds or so, about 2,000 (36%) were called active. Roughly 18% stayed inconclusive and do not appear here. Cut-off read from the data, not from the text of the source: active = normalized growth mostly below about 0.91 (no sharp cut-off); inconclusive = no clear call, values can overlap the other calls; inactive = mostly above about 0.92. This is one part of the list.
Assay: chemical genetic growth profiling, strain panel (AID 1159580);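 note: tested at 20 µM; growth read once vehicle control cultures reached saturation at 30 °C; 1 = growth at the plate median or of vehicle wells; lower values mean less growth of the strain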
Conditions: S. cerevisiae deletion strains, growth OD

Measured: normalized growth

CC(=O)O[C@@H]1CC2C(C)(C)CCC(=O)[C@]2(C)C2CC[C@@]3(C)[C@H](c4ccoc4)OC(=O)C4OC43[C@@]21C (stereo partly specified)
inactive: locus YAL013W, strain DEP1, active compounds read low 1 | locus YAL021C, strain ccr4, active compounds read low 0.98 | locus YAL026C, strain drs2, active compounds read low 1 | locus YAL030W, strain snc1, active compounds read low 1.01 | locus YBL061C, strain skt5, active compounds read low 1.01 | locus YBR009C, strain hhf1, active compounds read low 1 | locus YBR021W, strain FUR4, active compounds read low 0.989 | locus YBR023C, strain chs3, active compounds read low 1 | locus YBR171W, strain sec66, active compounds read low 0.986 | locus YBR229C, strain ROT2, active compounds read low 0.996 | locus YBR231C, strain swc5, active compounds read low 0.993 | locus YBR279W, strain paf1, active compounds read low 1.01 | locus YCL011C, strain gbp2, active compounds read low 0.984 | locus YCL016C, strain dcc1, active compounds read low 1.01 | locus YCL029C, strain bik1, active compounds read low 0.984 | locus YCL061C, strain MRC1, active compounds read low 1.02 | locus YCL069W, strain vba3, active compounds read low 0.99 | locus YCR088W, strain abp1, active compounds read low 0.991 | locus YDL005C, strain med2, active compounds read low 0.994 | locus YDL035C, strain GPR1, active compounds read low 1.03 | locus YDL040C, strain nat1, active compounds read low 0.986 | locus YDL074C, strain BRE1, active compounds read low 0.994 | locus YDL101C, strain DUN1, active compounds read low 0.984 | locus YDL185W, strain tfp1, active compounds read low 0.981 | locus YDL192W, strain arf1, active compounds read low 0.993 | locus YDR001C, strain nth1, active compounds read low 0.998 | locus YDR069C, strain doa4, active compounds read low 1.01 | locus YDR101C, strain arx1, active compounds read low 0.991 | locus YDR137W, strain rgp1, active compounds read low 1.05 | locus YDR159W, strain sac3, active compounds read low 1.02 | locus YDR162C, strain NBP2, active compounds read low 1.02 | locus YDR195W, strain ref2 0.941 | locus YDR297W, strain sur2, active compounds read low 1 | locus YDR318W, strain mcm21, active compounds read low 0.993 | locus YDR334W, strain swr1, active compounds read low 0.986 | locus YDR335W, strain msn5, active compounds read low 0.987 | locus YDR388W, active compounds read low 0.98 | locus YDR392W, strain spt3, active compounds read low 0.991 | locus YDR502C, strain sam2, active compounds read low 0.973 | locus YEL003W, strain gim4, active compounds read low 0.995 | locus YEL037C, strain rad23, active compounds read low 0.984 | locus YEL061C, strain CIN8 (second series), active compounds read low 0.987 | locus YEL061C, strain CIN8, active compounds read low 1.01 | locus YER015W, strain faa2, active compounds read low 1 | locus YER016W, strain bim1, active compounds read low 1 | locus YER110C, active compounds read low 0.978 | locus YER111C, strain swi4, active compounds read low 0.987 | locus YER155C, strain BEM2 (second series), active compounds read low 1.02 | locus YER155C, strain BEM2, active compounds read low 0.988 | locus YER167W, strain BCK2, active compounds read low 1 | locus YFR010W, strain ubp6, active compounds read low 0.979 | locus YGL078C, strain dbp3, active compounds read low 0.994 | locus YGL086W, strain mad1, active compounds read low 0.985 | locus YGL167C, strain pmr1, active compounds read low 1.01 | locus YGL173C, strain kem1, active compounds read low 1.01 | locus YGL227W, strain vid30, active compounds read low 0.994 | locus YGL240W, strain doc1, active compounds read low 0.984 | locus YGL248W, strain PDE1, active compounds read low 0.988 | locus YGL253W, strain hxk2, active compounds read low 0.966 | locus YGR135W, strain pre9, active compounds read low 0.973 | locus YGR229C, strain SMI1, active compounds read low 1.02 | locus YGR252W, strain gcn5, active compounds read low 0.952 | locus YHR013C, strain ard1, active compounds read low 0.994 | locus YHR027C, strain rpn1, active compounds read low 1.01 | locus YHR079C, strain IRE1 (second series), active compounds read low 0.99 | locus YHR094C, strain hxt1, active compounds read low 0.983 | locus YHR129C, strain ARP1, active compounds read low 0.997 | locus YHR142W, strain chs7, active compounds read low 0.991 | locus YHR200W, strain rpn10, active compounds read low 0.975 | locus YIL066C, strain RNR3, active compounds read low 1 | locus YIL073C, strain SPO22, active compounds read low 1 | locus YIL125W, strain kgd1, active compounds read low 0.989 | locus YIR030C, strain dcg1, active compounds read low 0.987 | locus YJL092W, strain hpr5, active compounds read low 0.985 | locus YJL095W, strain BCK1 (second series), active compounds read low 1 | locus YJL095W, strain BCK1, active compounds read low 0.988 | locus YJL115W, strain asf1, active compounds read low 0.994 | locus YJL129C, strain trk1, active compounds read low 0.996 | locus YJL134W, strain LCB3, active compounds read low 0.998 | locus YJL154C, strain vps35, active compounds read low 1 | locus YJL164C, strain tpk1, active compounds read low 1.01 | locus YJL166W, strain qcr8, active compounds read low 1.02 | locus YJL168C, strain set2, active compounds read low 0.988 | locus YJL187C, strain SWE1 (second series), active compounds read low 0.977 | locus YJL187C, strain SWE1, active compounds read low 1 | locus YJR043C, strain POL32, active compounds read low 1.02 | locus YKL009W, strain mrt4, active compounds read low 1.01 | locus YKL068W, active compounds read low 0.992 | locus YKL085W, strain MDH1 (second series), active compounds read low 1 | locus YKL085W, strain MDH1, active compounds read low 1 | locus YKL160W, strain elf1, active compounds read low 1.02 | locus YKL190W, strain CNB1, active compounds read low 1.01 | locus YKR001C, strain vps1, active compounds read low 0.983 | locus YKR026C, strain gcn3, active compounds read low 1 | locus YKR091W, strain srl3, active compounds read low 1 | locus YLL001W, strain dnm1, active compounds read low 1.03 | locus YLL026W, active compounds read low 1.01 | locus YLL041C, strain sdh2, active compounds read low 0.993 | locus YLR027C, strain aat2, active compounds read low 1.01 | locus YLR039C, strain RIC1, active compounds read low 1.06 | locus YLR058C, strain SHM2, active compounds read low 0.992 | locus YLR102C, strain apc9, active compounds read low 0.987 | locus YLR221C, strain rsa3, active compounds read low 1 | locus YLR258W, strain gsy2, active compounds read low 0.996 | locus YLR262C, strain YPT6 (second series), active compounds read low 1.03 | locus YLR262C, strain YPT6, active compounds read low 1.1 | locus YLR268W, strain sec22, active compounds read low 0.994 | locus YLR320W, strain mms22, active compounds read low 1.01 | locus YLR342W, strain FKS1 (second series), active compounds read low 1.05 | locus YLR342W, strain FKS1, active compounds read low 1.01 | locus YLR357W, strain rsc2, active compounds read low 0.97 | locus YLR370C, strain arc18, active compounds read low 0.983 | locus YLR371W, strain rom2, active compounds read low 0.992 | locus YLR384C, strain iki3, active compounds read low 0.997 | locus YLR418C, strain cdc73, active compounds read low 0.956 | locus YML016C, strain PPZ1, active compounds read low 0.999 | locus YML032C, strain rad52, active compounds read low 0.986 | locus YML120C, strain ndi1, active compounds read low 1 | locus YML124C, strain tub3, active compounds read low 0.994 | locus YMR058W, strain fet3, active compounds read low 0.999 | locus YMR078C, strain ctf18, active compounds read low 1 | locus YMR125W, strain sto1, active compounds read low 0.987 | locus YMR129W, active compounds read low 1.01 | locus YMR205C, strain PFK2, active compounds read low 1.04 | locus YMR223W, strain ubp8, active compounds read low 0.996 | locus YMR231W, strain pep5, active compounds read low 0.97 | locus YMR307W, strain GAS1, active compounds read low 1.07 | locus YNL067W, strain RPL9B, active compounds read low 0.987 | locus YNL071W, strain lat1, active compounds read low 0.993 | locus YNL209W, strain ssb2, active compounds read low 1.01 | locus YNL233W, strain BNI4, active compounds read low 1 | locus YNL248C, strain rpa49, active compounds read low 0.996 | locus YNL250W, strain rad50, active compounds read low 0.978 | locus YNL271C, strain bni1, active compounds read low 0.97 | locus YNL298W, strain CLA4, active compounds read low 0.996 | locus YNL307C, strain MCK1, active compounds read low 0.986 | locus YNL322C, strain KRE1 (second series), active compounds read low 0.99 | locus YNR049C, strain mso1, active compounds read low 1 | locus YNR052C, strain pop2, active compounds read low 0.966 | locus YOL006C, strain TOP1, active compounds read low 1.05 | locus YOL012C, strain htz1 0.864 | locus YOL147C, strain pex11, active compounds read low 0.982 | locus YOR001W, strain rrp6, active compounds read low 0.973 | locus YOR061W, strain CKA2, active compounds read low 0.998 | locus YOR069W, strain VPS5, active compounds read low 0.99 | locus YOR070C, strain gyp1, active compounds read low 1 | locus YOR080W, strain dia2, active compounds read low 1 | locus YOR083W, strain WHI5, active compounds read low 1.02 | locus YOR106W, strain vam3, active compounds read low 1.01 | locus YOR136W, strain idh2, active compounds read low 0.993 | locus YOR144C, strain elg1, active compounds read low 0.988 | locus YOR184W, strain ser1, active compounds read low 1.02 | locus YOR265W, strain rbl2, active compounds read low 0.996 | locus YOR270C, strain vph1, active compounds read low 1.02 | locus YOR290C, strain snf2, active compounds read low 0.981 | locus YOR316C, strain cot1, active compounds read low 0.984 | locus YPL051W, strain arl3, active compounds read low 1.02 | locus YPL055C, strain LGE1, active compounds read low 1.02 | locus YPL078C, strain atp4, active compounds read low 1.02 | locus YPL106C, strain sse1, active compounds read low 0.996 | locus YPL240C, strain hsp82, active compounds read low 0.999 | locus YPR119W, strain clb2, active compounds read low 0.981 | locus YPR141C, strain kar3, active compounds read low 0.996 | locus YPR163C, strain tif3, active compounds read low 0.975 | locus YPR167C, strain met16, active compounds read low 0.985 | strain wtn01, active compounds read low 1

From PubChem BioAssay AID1159580 (chemical genetic matrix, 2015)
